Rab9 prom act – activates the Rab9 promoter | Huh7 Rab9 promoter-luciferase reporter, luminescence, 24 h | Potency, µM (series often up to 9.22 µM), for inactives: at the top dose activation, negative = inhibition, hits mostly activators | AID 485297 | 320,000 compounds, 2.8% hits; further: % of control where 0% means no effect; nearly all actives have a fitted effect of over 60% in size
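Measured in stably transfected Huh7 cells bearing a Rab9 promoter–luciferase construct: 24 h compound treatment at 37 °C, followed by luminescence detection.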
ELG1 genotox – inducers of genotoxicity in HEK293T ELG1-luciferase cells; AID 504466; 330,000 compounds, 1.3% hits; Potency, µM (series often up to 46 µM), for inactives: at the highest dose activity change, positive = activation, usual class: activators; HEK293T ELG1-luciferase reporter, luminescence, 16 h; further: % of control where 0% means no effect; nearly all actives have a fitted effect of over 60% in size
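Screening used a luciferase reporter fused to human ELG1 in HEK293T cells. Luminescence was read on a CCD plate imager after 16 hr exposure and 30 min ONE-Glo incubation.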
FLuc modulator – firefly luciferase modulation, counter-screen for miR-21 project; AID 588342; P08659; 360,000 compounds, 6.9% hits; Potency, µM (top dose mostly 57.5 µM), without a hit: top-dose activity change, negative = inhibition, usual class: inhibitors; purified FLuc, Km substrates, luminescence inhibition;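 further: plate controls were vehicle for no effect and reference inhibitor for full effect; nearly all actives have a fitted effect of over 55% in size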
Target sequence (P08659 whole entry, looked up): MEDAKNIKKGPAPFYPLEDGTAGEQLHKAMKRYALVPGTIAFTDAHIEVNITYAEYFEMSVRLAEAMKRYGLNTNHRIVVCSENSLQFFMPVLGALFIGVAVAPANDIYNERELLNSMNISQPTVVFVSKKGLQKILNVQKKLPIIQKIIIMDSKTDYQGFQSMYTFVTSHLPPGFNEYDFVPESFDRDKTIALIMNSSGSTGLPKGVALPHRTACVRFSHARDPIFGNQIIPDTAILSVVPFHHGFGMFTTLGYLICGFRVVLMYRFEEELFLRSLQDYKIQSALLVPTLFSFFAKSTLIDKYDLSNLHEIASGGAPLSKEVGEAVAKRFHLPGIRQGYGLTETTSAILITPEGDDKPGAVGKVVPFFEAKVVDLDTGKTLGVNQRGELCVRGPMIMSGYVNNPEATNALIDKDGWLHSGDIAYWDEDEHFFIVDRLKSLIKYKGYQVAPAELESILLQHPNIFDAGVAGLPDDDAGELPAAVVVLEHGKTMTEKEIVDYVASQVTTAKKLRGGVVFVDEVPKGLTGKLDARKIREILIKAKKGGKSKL
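Biochemical qHTS of compounds, final roughly 60 µM downward over six points, against 10 nM purified firefly luciferase using Km concentrations of substrates (10 uM D-luciferin, 10 uM ATP) in Tris acetate pH 7.5 buffer; luminescence output.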
NPC1 promoter act – NPC1 promoter activation | Huh7 NPC1 promoter luciferase reporter, 24 h | Potency, µM (titrated, usually from 9.22 µM), for inactives: top-dose activation, actives largely listed as activators | 320,000 compounds, 2.4% hits; further: % of control where 0% means no effect; nearly all actives have a fitted effect of over 60% in size
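Stable NPC1-promoter luciferase Huh7 line; cpd (DMSO) 24 h, 37 °C, 5% CO2; Amplite luciferase reagent 10 min RT; luminescence readout. qHTS format.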
SMN2 splice enh – increases expression of the SMN2 splice variant | 210,000 compounds, 2.8% hits | Potency, µM (highest dose often 46.1 µM), for the others: at the highest dose activity change, positive = activation, usual class: activators | HEK293 SMN2-luciferase splicing reporter, luminescence, 30-36 h | AID 1458; further: % of control where 0% means no effect; nearly all actives have a fitted effect of over 55% in size
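qHTS luciferase splicing reporter: luminescence rises when SMN2 exon 7 is included in transfected HEK293 cells. Compound exposure lasted 30-36 h at 37C, with 4.5 mM final sodium butyrate as control, followed by a ONE-Glo read.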
ELG1 repair inh – inhibitors of ELG1-dependent DNA repair in HEK293T cells; HEK293T ELG1-luciferase reporter, luminescence, 16 h; DNA damage induced by 5-fluorouridine; Potency, µM (doses to about 46.1 µM), without a hit: top-dose activity change, negative = inhibition, most hits filed as inhibitors; 330,000 compounds, 2.3% hits; further: on the % scale 0 is the no-effect control and ±100 the full control effect; nearly all actives have a fitted effect of over 55% in size
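DMSO vehicle served as the neutral condition. Each well held 2,000 cells given 5-fluorouridine plus compound; after 16 hr at 37 °C/5% CO2, ONE-Glo was added and luciferase measured 30 min later.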
* marks the source's active call; other numbers are inactive results; ? = inconclusive; . = no result shown; [ ] = remark or other dose. In the library only some 9.3% were active in any assay of this set; here they are far more common. The call rests on the fitted dose curve; in most records, active means well fitted curve in the direction sought with a large enough effect; inconclusive means small, poorly fitted or top-dose-only effect, or another doubt; inactive means no such curve, though single readings can be large; an effect the other way counts as inactive or inconclusive. Potency means the concentration at half of the fitted maximal effect.

SMILES | Rab9 prom act | ELG1 genotox | FLuc modulator | NPC1 promoter act | SMN2 splice enh | ELG1 repair inh
Nc1ccc2oc(-c3cccs3)nc2c1 | 3.5µM* | 9.2µM* | 12µM* | 3.2µM* | . | ?
CCc1cc(C(=O)Cc2nc3ccccc3[nH]2)c(O)cc1O | -3% | ? | ? | 9% | -2% | ?
O=c1c2ccccc2cnn1CCOc1ccccc1 | 0.1µM* | ? | 0.3µM* | 0.089µM* | . | ?
COc1cc(O)oc1C=Nc1ccc(Oc2ccccc2)cc1 | ? | 16% | 15µM* | ? | -23% | ?
Cc1c(CC(=O)NCCC(=O)O)c(=O)oc2cc3oc4c(c3cc12)CCCC4 | -1% | -17% | 17µM* | 4% | . | ?
O=C(Nc1ccc(/C=C/c2nc3ccccc3o2)cc1)c1cccc(C(F)(F)F)c1 | ? | ? | ? | 28% | . | ?
COc1cccc(C(=O)Nc2ccccc2N2CCCC2)c1 | -6% | -1% | 3% | 0% | -18% | -5%
Cc1nc2ccccc2n1S(=O)(=O)N(C)C | 6% | -3% | -1% | 1% | ? | 11%
Cc1c(C(=O)NCc2ccc(F)cc2)oc2ccc(S(=O)(=O)N3CCCCC3)cc12 | . | . | -2% | . | . | .
Cc1cc(C)n(NC(=S)NC2CCCC2)c(=O)c1C#N | 3% | 0% | -2% | -6% | . | 3%
CC(Sc1ccccn1)C(=O)NC1CCCC1 (configuration not stated) | -5% | -3% | . | -2% | . | 4%
CCOc1ccc(-c2ccc(/C=C3/C(=N)N4C(C)=CSC4=NC3=O)o2)c([N+](=O)[O-])c1 | 0% | -6% | -14% | 4% | -10% | 26µM*
O=C(NCc1ccco1)c1ccc(Br)s1 | 0% | 2% | 0% | -3% | -17% | -9%
Cc1nc(N)sc1-c1csc(NCc2ccccc2)n1 | -6% | 2% | ? | -6% | -19% | -17%
COc1cc2c(C(=O)Nc3cc(OC)c(OC)c(OC)c3)cn(C)c(=O)c2cc1OC | . | . | -5% | . | -4% | .
COc1ccc(S(=O)(=O)N2CCC(C(=O)N[C@@H](C)C(=O)NCc3cccc(OC)c3)CC2)cc1 | 0% | -2% | 2% | -4% | . | 1%
COc1cccc(Sc2nc(-c3ccccc3)ncc2S(C)(=O)=O)c1 | -2% | 1% | 17µM* | -4% | . | ?
CCOC(=O)C1CCCN(C(=S)NC(=O)c2cc(Br)ccc2Cl)C1 (configuration not stated) | -1% | -2% | 16% | -2% | . | -10%
CCOc1ccccc1NC(=O)CSc1nc(=O)n(CCCN2CCOCC2)c2c1CCCC2 | 0% | 1% | 3% | -1% | . | 10%
CCc1cc2c(=O)c(-c3ccc4c(c3)OCCO4)coc2c(CN2CCCCC2C)c1O (configuration not stated) | 21% | 12% | 6.7µM* | 7% | . | 6%
O=C(OCC(=O)N1CCOCC1)c1cccc(S(=O)(=O)N2CCCc3ccccc32)c1 | -10% | 0% | -6% | 4% | . | 0%
O=c1[nH]c(C2CCN(S(=O)(=O)c3ccccc3F)CC2)nc2c1nnn2Cc1ccc(OC(F)(F)F)cc1 | -7% | -4% | 2% | 0% | . | 18µM*
Cc1ccc2[nH]c(SCC(=O)N3CCOCC3)nc2c1C | 3.5µM* | ? | 15µM* | ? | 6.3µM* | ?
COc1ccc(C(=O)C=CNNC(=O)c2ccc(Cl)cc2)cc1 | -6% | 7% | -6% | -7% | . | -12%
O=C(Nc1ncc(Cc2ccccc2)s1)C1COc2ccccc2O1 (configuration not stated) | 2.8µM* | 12% | 3µM* | 1.6µM* | 10µM* | ?
SMILES | Rab9 prom act | ELG1 genotox | FLuc modulator | NPC1 promoter act | SMN2 splice enh | ELG1 repair inh
CC(C)(CN1CCC(Cc2ccccc2)CC1)NS(=O)(=O)c1ccccc1 | 1% | 5% | -2% | 4% | . | ?
COc1ccc(C(=O)Nc2cccnc2)cc1 | ? | ? | ? | 15% | 17% | ?
Nc1nc(SCc2ccccc2)ns1 | ? | 18µM* | ? | 28% | 13µM* | ?
Cn1c(=O)[nH]c2nnc(-c3ccc(Cl)c(Cl)c3)nc2c1=O | ? | ? | 3.4µM* | 0.71µM* | . | ?
O=C(O)c1sccc1SCc1ccc(Cl)c(Cl)c1 | 4% | 0% | -14% | 0% | 0% | 6%
COc1cccc2c1Oc1ncccc1N(C(=O)CCC(=O)NC(C)C)C2 | . | . | -1% | . | . | .
COc1ccc(N(/N=C2\Sc3ccccc3C2=O)C(C)=O)cc1 | ? | ? | 12µM* | 10% | 16µM* | ?
CC1(C)C(c2cccs2)=[N+]([O-])C2(CCCCC/C2=N\NC(N)=S)N1O (configuration not stated) | 7% | 2% | -6% | 5% | -9% | ?
COc1cccc(N2CCN(C(=O)c3oc4ccccc4c3NC(=O)Cc3ccc(OC)c(OC)c3)CC2)c1 | 1% | -10% | -1% | -6% | . | 16µM*
Cc1ccc(C(=O)N/N=C/c2ccc(OC(=O)c3ccccc3Cl)cc2)cn1 | 5% | 2% | -9% | 5% | . | ?
CN(C)c1cccc(C(=O)NNC(=S)NC2CCCC2)c1 | 28% | 2% | ? | 21% | 22% | 3%
CCOc1ccccc1NC(=O)c1ccc2c(Cl)c3c(nc2c1)CCC3 | . | . | 0.85µM* | . | 22% | .
CC1Cc2ccccc2N1C(=O)/C=C/c1cccc(F)c1 (configuration not stated) | 1.8µM* | ? | 6µM* | 2.2µM* | 11µM* | ?
CCOC(=O)c1c(NC(=O)CN(CC)CC)sc2c1CCN(C(=O)OCC)C2 | -7% | -26% | -1% | -1% | -30% | ?
Cc1nnsc1C(=O)N/N=C/c1ccccc1 | -2% | 1% | -6% | 1% | 19% | 18%
N#Cc1cn(-c2ccccc2)nc1-c1ccc2c(c1)OCCO2 | 4µM* | ? | -12%[2.3 µM] | ? | 14µM* | ?
CC(C)Oc1ccc(C(=O)NC2=NCCS2)cc1 | 0.45µM* | ? | 6µM* | 0.71µM* | 2.5µM* | ?
Clc1ccc(COn2c(-c3ccccc3)nc3ccccc32)cc1 | -1% | -3% | -14% | -8% | -9% | 10%
CC(C)C(C)(C#N)NC(=O)CSc1nc(C2CCCCC2)n(-c2ccccc2)n1 (configuration not stated) | -8% | 1% | -2% | 1% | -23% | -20%
OCCNc1nc(-c2ccccc2)c2cc(Cl)ccc2n1 | -2% | 8% | 7% | -6% | -34% | 10%
